Among the test systems are SK-MEL-2 melanoma; EKVX NSCLC; SN12C renal; UO-31 renal; TK-10 renal; ACHN renal; CAKI-1 renal; A498 renal; CCRF-CEM leukemia; MOLT-4 leukemia; SR leukemia; RPMI-8226 leukemia; OVCAR-8 ovarian; OVCAR-5 ovarian; OVCAR-4 ovarian; SK-OV-3 ovarian; IGROV1 ovarian; OVCAR-3 ovarian; HS 578T breast; NCI/ADR-RES ovarian.
Holding throughout (assay): NCI-60 one-dose screen, 48 h (100 = growth as untreated, 0 = no growth, -100 = all killed)
What all share (conditions): 10 µM unless noted

The values below come from PubChem BioAssay (NCI).

Compounds without any hit were thinned out: in the full panel of roughly 83,000, 20% have a hit.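 Percent growth is the endpoint: 0 to 100 indicates growth inhibition (40 means 60% inhibition), 0 means no net growth, and negative values indicate cell death.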 Unmarked numbers belong to inactive results. The source made the active and inactive calls. Rule for the calls: active = growth percent below 10; inactive = the rest.

On to `N#Cc1c(N)nc2c(nnn2-c2cccc(Br)c2)c1N`, for which the growth with SK-MEL-2 melanoma is 103%; with EKVX NSCLC it was 43.6%; in the test on SN12C renal it was 93.4%; with UO-31 renal, 72.8%; with TK-10 renal, 119%; in the test with ACHN renal, 99%. Also, the growth in the test on CAKI-1 renal was 98.1%; with A498 renal, 105%; in the test with CCRF-CEM leukemia, 97.9%; with MOLT-4 leukemia, 83.3%; with SR leukemia, 83.8%; in the test with RPMI-8226 leukemia, 86.8%. Also, the growth in the test with OVCAR-8 ovarian is 93.8%; in the test on OVCAR-5 ovarian, 108%; with OVCAR-4 ovarian, 107%; with SK-OV-3 ovarian it was 101%; in the test with IGROV1 ovarian, 93.5%; in the test with OVCAR-3 ovarian, 106%. Moreover, the figures for the growth in the test with HS 578T breast and in the test with NCI/ADR-RES ovarian were 68.8% and 103%, respectively.
As to `O=C(Oc1ccc([N+](=O)[O-])cc1)c1ccc(CBr)cc1`, the growth with SK-MEL-2 melanoma is 101%; in the test with EKVX NSCLC it was 103%; in the test on SN12C renal, 89.9%; in the test on UO-31 renal, 83.3%; with TK-10 renal it was 99.3%; with ACHN renal, 95.2%. The growth is 86.2% with CAKI-1 renal; 86.5% with A498 renal; 68.7% with CCRF-CEM leukemia; 82.7% with MOLT-4 leukemia; 74.7% in the test with SR leukemia; 81.6% in the test on RPMI-8226 leukemia. The growth in the test with OVCAR-8 ovarian is 96.2%; in the test on OVCAR-5 ovarian, 103%; in the test with OVCAR-4 ovarian it was 111%; in the test with SK-OV-3 ovarian, 147%; in the test on IGROV1 ovarian, 90.7%; in the test on OVCAR-3 ovarian, 114%. The growth with HS 578T breast is 96.7%; in the test on NCI/ADR-RES ovarian it was 99.3%.
`COc1cc2oc3cc(C)oc(=O)c3c2cc1OC`: the growth with SK-MEL-2 melanoma is 97.2%; in the test with EKVX NSCLC, 102%; with SN12C renal it was 92.8%; in the test on UO-31 renal, 82.7%; with TK-10 renal, 96.7%; in the test with ACHN renal, 94%. Further, the growth in the test with CAKI-1 renal was 86.4%; with A498 renal, 86.3%; with CCRF-CEM leukemia it was 112%; in the test on MOLT-4 leukemia, 95%; in the test with SR leukemia it was 106%; in the test on RPMI-8226 leukemia it was 87.2%. Further, the growth in the test with OVCAR-8 ovarian was 97.3%; with OVCAR-5 ovarian it was 83.1%; in the test with OVCAR-4 ovarian it was 93.6%; in the test with SK-OV-3 ovarian it was 103%; with IGROV1 ovarian it was 98.9%; in the test with OVCAR-3 ovarian, 110%. For the same molecule, the growth with HS 578T breast was 106%; in the test on NCI/ADR-RES ovarian it was 89.1%.
Regarding `COc1ccc2cc(-c3ccc(C(=O)NN)c(C)n3)ccc2c1`, the growth in the test on SK-MEL-2 melanoma is 102%; with EKVX NSCLC it was 99.5%; with SN12C renal, 96.6%; in the test on UO-31 renal, 83.5%; in the test with TK-10 renal, 95.6%; in the test with ACHN renal, 103%. Also, the growth in the test with CAKI-1 renal was 103%; in the test on A498 renal it was 90.7%; with CCRF-CEM leukemia, 91.3%; in the test with MOLT-4 leukemia, 74%; in the test with SR leukemia, 78.4%; in the test with RPMI-8226 leukemia, 101%. Further, the growth is 102% in the test on OVCAR-8 ovarian; 91.6% in the test on OVCAR-5 ovarian; 90.8% in the test with OVCAR-4 ovarian; 95.7% in the test on SK-OV-3 ovarian; 101% in the test with IGROV1 ovarian; 91.9% in the test on OVCAR-3 ovarian. In addition, the growth in the test on HS 578T breast is 99.4%; in the test on NCI/ADR-RES ovarian, 105%.
For the molecule `CSc1nc2sc3cc(Cl)ccc3n2c(=N)c1C#N`, the growth with SK-MEL-2 melanoma was 87.3%; in the test on EKVX NSCLC, 81.9%; in the test on SN12C renal, 89.5%; with UO-31 renal, 75.2%; in the test on TK-10 renal it was 83.8%; with ACHN renal, 78.9%. Further, the growth was 69.9% with CAKI-1 renal; 98% in the test with A498 renal; 88.6% in the test with CCRF-CEM leukemia; 15.7% with MOLT-4 leukemia; 56.8% with SR leukemia; 83.5% with RPMI-8226 leukemia. Further, the growth with OVCAR-8 ovarian is 56.9%; with OVCAR-5 ovarian it was 107%; with OVCAR-4 ovarian, 45.4%; in the test with SK-OV-3 ovarian, 72.4%; in the test with IGROV1 ovarian, 96.7%; with OVCAR-3 ovarian, 101%. The growth in the test on HS 578T breast is 24.8%; in the test on NCI/ADR-RES ovarian it was 58.4%.
For `CCN(CC)CCCNC(=O)c1ccc(N)cc1`, the growth in the test with SK-MEL-2 melanoma was 99%; in the test with EKVX NSCLC, 104%; in the test with SN12C renal it was 103%; in the test with UO-31 renal, 78.8%; with TK-10 renal, 97.8%; with ACHN renal, 97.3%. Further, the growth in the test with CAKI-1 renal is 107%; in the test with A498 renal, 66.3%; in the test on CCRF-CEM leukemia, -34.9% (active); in the test on MOLT-4 leukemia it was 85.3%; in the test on SR leukemia it was 86.6%; in the test on RPMI-8226 leukemia, 105%. Besides, the growth with OVCAR-8 ovarian is 106%; in the test with OVCAR-5 ovarian, 97.1%; in the test on OVCAR-4 ovarian it was 114%; with SK-OV-3 ovarian, 112%; in the test on IGROV1 ovarian it was 100%; with OVCAR-3 ovarian it was 111%. Further, the growth with HS 578T breast is 99.2%; in the test with NCI/ADR-RES ovarian, 102%.
On to `Nc1nc(I)c2ncn(C3OC(CO)C(O)C3O)c2n1` (stereo not given), for which the growth is 159% in the test on SK-MEL-2 melanoma; 96.6% with EKVX NSCLC; 100% with SN12C renal; 96% in the test on UO-31 renal; 134% in the test with TK-10 renal; 111% with ACHN renal. Also, the growth with CAKI-1 renal was 9.47% (active); in the test on A498 renal, 103%; with CCRF-CEM leukemia it was 116%; with MOLT-4 leukemia, 109%; in the test with SR leukemia, 107%; in the test with RPMI-8226 leukemia it was 157%. Also, the growth is 112% with OVCAR-8 ovarian; 104% in the test on OVCAR-5 ovarian; 129% with OVCAR-4 ovarian; 100% in the test on SK-OV-3 ovarian; 121% with IGROV1 ovarian; 112% with OVCAR-3 ovarian. For the same molecule, the growth in the test on HS 578T breast is 136%; in the test with NCI/ADR-RES ovarian it was 105%.
Turning to `CSc1nc(N)c(CNC(C)c2ccccc2)c(=O)n1C` (stereo not given), the growth is 98.9% in the test on SK-MEL-2 melanoma; 100% in the test on EKVX NSCLC; 101% in the test with SN12C renal; 80.5% in the test on UO-31 renal; 120% in the test with TK-10 renal; 97.9% in the test on ACHN renal. For the same molecule, the growth with CAKI-1 renal is 107%; in the test on A498 renal, 102%; in the test on CCRF-CEM leukemia it was 106%; in the test with MOLT-4 leukemia it was 93.1%; with SR leukemia, 103%; in the test on RPMI-8226 leukemia it was 109%. Besides, the growth was 97.9% in the test with OVCAR-8 ovarian; 91.7% in the test with OVCAR-5 ovarian; 104% in the test on OVCAR-4 ovarian; 97.5% in the test with SK-OV-3 ovarian; 101% with IGROV1 ovarian; 110% in the test with OVCAR-3 ovarian. Moreover, the values for the growth with HS 578T breast and in the test on NCI/ADR-RES ovarian were 99.6% and 100%, respectively.
